Mtb bLac sens – beta-lactam sensitization of Mtb H37Rv, H37Rv; M. tuberculosis H37Rv growth with meropenem, percent inhibition; inhibition, % at 25 µM; 330,000 compounds, 0.27% hits; AID 434955, 2010; call rule not given here;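 also: growth measured after seven days incubation then overnight dye step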
UGM FP inh – M. tuberculosis UGM enzyme inhibitors, primary screen, biochemical, fluorescence polarization, single point | UDP-galactopyranose mutase (Mycobacterium tuberculosis (strain ATCC 25618 / H37Rv)), … | purified UGM, fluorescence polarization probe displacement | inhibition, % at 10 µM | 320,000 compounds, 0.06% hits | AID 504406, 2011; in the data active = inhibition above about 10%, passing the limit was not always enough; inconclusive = no clear call, values can overlap the other calls
Target sequence (P9WIQ1 whole entry, looked up): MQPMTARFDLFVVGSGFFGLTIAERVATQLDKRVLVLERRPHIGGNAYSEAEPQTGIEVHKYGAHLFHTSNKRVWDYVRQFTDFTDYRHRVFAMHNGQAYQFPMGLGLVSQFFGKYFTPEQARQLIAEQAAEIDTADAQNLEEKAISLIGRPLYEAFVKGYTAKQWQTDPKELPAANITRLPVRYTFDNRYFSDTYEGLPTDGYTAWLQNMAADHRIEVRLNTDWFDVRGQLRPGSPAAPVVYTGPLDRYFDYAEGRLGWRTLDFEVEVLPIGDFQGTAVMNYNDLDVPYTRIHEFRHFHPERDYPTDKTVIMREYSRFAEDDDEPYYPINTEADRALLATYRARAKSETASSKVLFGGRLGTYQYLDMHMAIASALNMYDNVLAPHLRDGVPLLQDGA
Rv3671c inh – Rv3671c serine protease inhibitors, primary screen, biochemical, fluorescence polarization, M. tuberculosis H37Rv; P9WHR9; AID 2606, 2010; inhibition, % at 5.96 µM; 320,000 compounds, 0.048% hits; in the data active = inhibition above about 38%;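 also: extracellular domain of Rv3671c used as enzyme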
CCHFV vOTU inh – CCHFV vOTU protease inhibitors, primary screen, biochemical, Pep-AMC substrate, fluorescence | Crimean-Congo hemorrhagic fever virus L polyprotein viral ovarian tumor (vOTU) protease … | inhibition, % at 11.5 µM | 370,000 compounds, 0.55% hits; in the data active = inhibition above about 30%
RecA splice inh – Mtb RecA intein splicing inhibitors, primary screen, biochemical, fluorescence, HTS; Protein RecA (Mycobacterium tuberculosis (strain ATCC 25618 / H37Rv)), P9WHJ3; cell-free RecA intein splicing; inhibition, % (no concentration beside the values); 290,000 compounds, 0.75% hits; AID 2221, 2009; in the data active = inhibition above about 30%; inconclusive = no clear call, values can overlap the other calls
Each line names hits and unclear results; the compound was inactive in the other large screens. A selection: hits, their analogues and other compounds. The true share with any hit is near 1.2%.

COc1cc2[nH]c3c(N4CCN(c5ccc(Cl)cc5)CC4)ncnc3c2cc1OC	Rv3671c inh 38
COc1ccc(C(=O)C2(C(=O)NCCO)CC(c3ccccn3)=NO2)cc1 (stereo unspecified)	none (no result: Mtb bLac sens, UGM FP inh, Rv3671c inh, RecA splice inh)
Cc1ccc(-c2nc(Nc3cccc(O)c3)c3ccccc3n2)cc1	none
Cc1nc2ccccc2c(=O)n1-c1ccc(C(=O)O)cc1	none
COC(=O)N1C(=O)[C@](c2ccccc2)(C(C)C)N1C(=O)OC	none
O=C(Nc1nc2ncccn2c1-c1ccc(F)c(F)c1)C1CC1	none (no result: Mtb bLac sens, UGM FP inh, Rv3671c inh, RecA splice inh)
CCOC(=O)C1=C(C)OC(N)=C(C#N)C1c1ccc(C)o1 (stereo unspecified)	none
O=C(Nc1ccccc1)c1nnsc1S(=O)c1ccc(Cl)cc1 (stereo unspecified)	RecA splice inh 35
Brc1ccc(/C=N/c2nc3ccccc3n2CCN2CCOCC2)cc1	UGM FP inh 17
CCn1nc(-c2ccccc2)nc2c(=O)n(C)c(=O)nc1-2	RecA splice inh 95 (no result: CCHFV vOTU inh)
COC(=O)C1CN(Cc2ccc(Cl)cc2)CCS(=O)(=O)N1Cc1cn(Cc2ccccc2)nn1 (stereo unspecified)	none (no result: Mtb bLac sens, UGM FP inh, Rv3671c inh, RecA splice inh)
OCCNC(=S)Nc1ccc2nsnc2c1	RecA splice inh 46
C[C@@H]1COc2cc(Br)ccc2S(=O)(=O)N1Cc1cn(Cc2ccc(Cl)cc2)nn1	none (no result: Mtb bLac sens, UGM FP inh, Rv3671c inh, RecA splice inh)
COC(=O)C[C@@H]1CC[C@H]2[C@@H](COc3ccc(NS(=O)(=O)c4ccccc4F)cc3C(=O)N2C)O1	none (no result: Mtb bLac sens, UGM FP inh, Rv3671c inh, RecA splice inh)
CC(C)C[C@H]1COc2cccc(F)c2S(=O)(=O)N1Cc1cn(Cc2ccc(C(F)(F)F)cc2)nn1	none (no result: Mtb bLac sens, UGM FP inh, Rv3671c inh, RecA splice inh)
O=C1CS/C(=C\[N+](=O)[O-])N1c1ccc(OC(F)(F)F)cc1	RecA splice inh 36
CC(C)c1[nH]nc2c1C(Cc1ccccc1)C(C#N)=C(N)O2 (stereo unspecified)	RecA splice inh 53
N#CC1=C(N)Oc2n[nH]c(-c3cccs3)c2C1c1ccncc1 (stereo unspecified)	RecA splice inh 60
O=C(Cn1nc(Cc2ccncc2)c2ccccc2c1=O)N1CCc2ccccc2C1	CCHFV vOTU inh 66 (no result: RecA splice inh)
COc1ccc(CC(=O)N/N=C(/C)CC(=O)N(C)c2ccccc2)cc1	RecA splice inh 30
CN(Cc1ccccc1Cl)C(=O)CN1C(=O)C2(OCCCO2)c2ccccc21	none (no result: Mtb bLac sens, UGM FP inh, Rv3671c inh, RecA splice inh)
CC1=CC2C3C(=O)N(c4ccccc4)C(=O)C3C1C(=O)C2(O)C(C)C (stereo unspecified)	none (no result: Mtb bLac sens, UGM FP inh, Rv3671c inh, RecA splice inh)
CCc1[nH]nc2c1C(c1ccc(C)o1)C(C#N)=C(N)O2 (stereo unspecified)	RecA splice inh 49
C/C(CC(=O)Nc1cc(C)ccn1)=N\NC(=O)c1cccc(C)c1O	none
CCS(=O)(=O)C1=NN2C(=N)/C(=C\c3ccc(OC(=O)c4ccco4)c(Br)c3)C(=O)N=C2S1	none (no result: CCHFV vOTU inh)
O=C1N(CCCO)CCC12CCCCC2	none (no result: Mtb bLac sens, UGM FP inh, Rv3671c inh, RecA splice inh)
C#CCN1CC(N(C)CCOC(=O)c2cc(C)cc(C)c2)CS1(=O)=O (stereo unspecified)	none (no result: Mtb bLac sens, UGM FP inh, Rv3671c inh, RecA splice inh)
O=C1c2ccccc2-c2cccnc21	none
O=C(O)CC1CCC1CC(=O)O (stereo unspecified)	none (no result: Mtb bLac sens, UGM FP inh, Rv3671c inh, RecA splice inh)
CCOC(=O)c1c(NC(=O)CCl)sc(CN(C)C)c1-c1ccccc1	RecA splice inh 50
COc1ccc2nc3ccccc3nc2c1NC(=O)c1ccc(Cl)cc1Cl	UGM FP inh 37
COc1ccc(C[N+]2=C(N)NC3=C4CCCCC4n4c(=O)n(-c5ccccc5)c(=O)n4C3C2)c(OC)c1 (stereo unspecified)	none (no result: Mtb bLac sens, UGM FP inh, Rv3671c inh, RecA splice inh)
Cc1ccc2nc(Cl)c3nnnn3c2c1	RecA splice inh 79 (no result: CCHFV vOTU inh)
O=C(CCl)N=c1sccn1Cc1ccc(Cl)cc1Cl	RecA splice inh 44
COCc1[nH]nc2c1C(c1ccccc1OC)C(C#N)=C(N)O2 (stereo unspecified)	RecA splice inh 62
Cc1cccc(-c2cccc3c4c([nH]c23)[C@@H]2C[C@H](N(C)C(=O)NC3CCCCC3)[C@H]([C@H](C)O)CN2CC4)c1	none (no result: Mtb bLac sens, UGM FP inh, Rv3671c inh, RecA splice inh)
CC1=CC(C#N)(C#N)C(C#N)(C#N)C(c2ccccc2)N1 (stereo unspecified)	Rv3671c inh 43 (no result: CCHFV vOTU inh)
NC(=O)C[n+]1cccc2ccccc21	UGM FP inh 11
CCOC(=O)c1nnc(-c2cccs2)nc1Oc1ccc(Cl)cc1	RecA splice inh 38
COCCCNC1=C(Cl)C(=O)c2ccccc2C1=O	none
CC(C)=CC(=O)Nc1ccc(Cl)cc1	none
COc1ccc2[nH]c3c(c2c1)CCN[C@]31C(=O)N(Cc2cn(Cc3ccccc3)nn2)c2ccc(F)cc21	none (no result: Mtb bLac sens, UGM FP inh, Rv3671c inh, RecA splice inh)
Cc1nc2c(-c3ccc(F)cc3)c(C)[nH]n2c(=O)c1Cl	RecA splice inh 43

From PubChem BioAssay
